96 compounds from PubChem BioAssay AID651965 (National Center for Advancing Translational Sciences (NCATS), 2013) can be followed below.

SMILES strings stand for the structures. Among all 340,000 compounds or so, about 6,400 (1.9%) were called active. Entries that show only a call come without a potency. Another 4% or so got no clear call; they are omitted. Calls come from the whole dose curve; as a rule, active = well fitted falling curve with a large enough effect; inconclusive = small, poorly fitted or top-dose-only effect; inactive = no such curve, though single readings can be large or run the other way. The full list was thinned out, with actives kept by preference.
Potency is the fitted concentration of half-maximal effect.

Chain of ATP-dependent Clp protease proteolytic subunit (Bacillus subtilis (strain 168)) (P80244 whole entry, looked up): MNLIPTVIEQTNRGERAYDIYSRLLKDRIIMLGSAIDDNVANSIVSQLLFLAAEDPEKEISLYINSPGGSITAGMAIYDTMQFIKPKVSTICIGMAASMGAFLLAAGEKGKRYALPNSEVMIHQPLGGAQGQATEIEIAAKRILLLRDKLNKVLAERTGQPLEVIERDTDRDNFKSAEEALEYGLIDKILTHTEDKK

This test deals with ATP-dependent Clp protease proteolytic subunit (Bacillus subtilis (strain 168)) (UniProt P80244). The experiment in a line: qHTS Assay for Activators of ClpP. Note: the source files actives as falling curves though it sought activators and does not explain the sign; nearly all actives have a fitted effect of over 65% in size. The note with it: purified B. subtilis ClpP, FRET peptide cleavage, 20 min; series mostly up to 57.5 µM. A digest of the protocol:
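Purified B. subtilis ClpP, 10 microg/mL final in Tris/HCl pH8 with KCl, BSA, glycerol and Tween-20, cleaved an Abz/nitrotyrosine-quenched decapeptide. Fluorescence (ex 320, em 430) was read at 0 and 20 min at room temperature. Delta was normalized to 5.8 microM ADEP and DMSO/no-enzyme controls.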
For the compound `c1ccc(-c2cc(-c3ccccc3)[nH]n2)cc1`, the Potency result was “inactive”.
Regarding `CC(C)(C)C1CCc2c(sc3nc(SCC(N)=O)nc(N)c23)C1` (stereo unspecified), the Potency result is “inactive”.
In the case of `C[C@H](NC(=O)[C@@H]1CCCN1C(=O)[C@@H]1CCCN1C(=O)c1ccccc1)c1ccccc1`, the Potency entry is “inactive”.
For the compound `O=C(COc1coc(CN2CCN(c3ccccc3F)CC2)cc1=O)N1CCc2ccccc21`, the Potency result was “inactive”.
On to `C/C(CC(=O)Nc1ccc(N(C)C)cc1)=N\NC(=O)c1ccccc1F`, for which the Potency entry was “inactive”.
As for `Cc1cc(-c2ccccc2)n2nc(-c3ccccc3)cc2n1`, the entry is “inactive”; as for `CCc1cc(=O)oc2cc(C)cc(OC(C)C(=O)O)c12` (stereo unspecified), 3.55 µM (active).
`OC(c1ccccc1)c1nc(-c2cnc3ccccc3c2)cs1` (stereo unspecified): the Potency entry was “inactive”.
The same measure for `Cc1ccc(C2CCN(C(=S)Nc3cccc(Cl)c3)C2)cc1` (stereo unspecified): “inactive”; for `Cc1ccccc1OCc1ccc(-c2nc(C#N)c(N3CCCCC3)o2)o1`: “inactive”; for `Cc1ccc(-c2ccc(=O)n(CC(=O)NCCCN3CCCCC3)n2)cc1`: 14.1 µM (active).
Consider `COC(=O)[C@]12CCCCC=C1N(CCC1=CCCCC1)C(=O)[C@H](CC(=O)NCC1CCCCC1)C2`, for which the Potency entry is “inactive”.
On to `COc1cc2nc(N3CCCN(C)CC3)nc(NC(C)C)c2cc1OC`, for which the Potency result is “inactive”.
For the compound `COc1ccc(C(=O)OCC(=O)Nc2ccc3[nH]c(=O)[nH]c3c2)c(OC)c1OC`, the Potency result was “inactive”.
On to `CC(=O)N1Cc2cc(C(=O)NCc3cccc(F)c3)nc(-c3cccc(C4=CCCC4)c3)c2[C@H]1CCO`, for which the Potency result was “inactive”.
As for `COc1ccc(N2CCN(C(=O)CSc3nnc4ncccn34)CC2)cc1`, the Potency result was “inactive”.
For `CC1CCN(C(=O)COC(=O)c2cc(=O)[nH]c3ccccc23)CC1`, the Potency entry is “inactive”.
As for `C[N+](C)(C)CCNC(=O)c1c[nH]c2ccccc12`, the entry is “inactive”; as for `CCOc1cc(-c2nc3cc(C)ccn3c2NCC2CCCO2)ccc1O` (stereo unspecified), 28.2 µM (active).
As for `Cc1ccc(-c2nc3ccccn3c2Nc2ccc(F)cc2)o1`, the Potency entry is “inactive”.
`NC(=O)Nc1ccc(/C=C/c2ccnc3ccccc23)cc1`: the Potency entry is “inactive”.
For the compound `NC(=S)NN=Cc1ccc(OC(=O)COc2cc(Cl)c(Cl)cc2Cl)cn1`, the Potency entry is “inactive”.
For `CCN(CC(=O)Nc1ccccc1OC)C(=O)CC1CC2CCC1C2` (stereo unspecified), the Potency is 35.5 µM (active).
With `Cc1ccccc1-c1csc(C(O)c2cccc(Cl)c2)n1` (stereo unspecified), the Potency result was “inactive”.
For `CCCCCc1c(-c2cccc(Br)c2)ncn1CCc1ccccc1OC`, the Potency entry is “inactive”.
The same measure for `O=C(Nc1cc(-c2nc3ncccc3o2)ccc1Cl)c1ccco1`: “inactive”; for `C[C@@H]1CC2=C(C(=O)OC(C)(C)O2)[C@@H](C2CC2)O1`: “inactive”; for `COCCNC(=S)N1CCC(NC(=O)C23CC4CC(CC(C4)C2)C3)CC1`: 28.2 µM (active).
Take `CCOc1ccc2[nH]c(=O)c(CN(CCCO)C(C)=O)cc2c1`: the Potency is 28.2 µM (active).
The same measure for `CC(=O)Nc1cc(-c2cccc(CO)c2)cn2c(-c3cccc(C(F)(F)F)c3)cnc12`: “inactive”; for `O=C(NCc1cccnc1)c1cc(C2CCCN(C(=O)CCCc3ccccc3)C2)on1` (stereo unspecified): “inactive”; for `CS(=O)(=O)c1ccc(Cl)c(NC(=O)COC(=O)c2ncc(Cl)c(Cl)c2Cl)c1`: 14.1 µM (active).
As to `COc1cccc(C(=O)Nc2ccc(NC(=O)c3ccco3)cn2)c1`, the Potency is 14.1 µM (active).
The same measure for `CC1(C(=O)Nc2cccnc2)Cc2c(-c3ccccc3)ccnc2O1` (stereo unspecified): “inactive”; for `CCCC(=O)Nc1ccc(C(=O)N/N=C/c2ccc[nH]2)cc1`: “inactive”; for `Cn1c(=O)c2[nH]c(NCC3CCCO3)nc2n(-c2ccccc2)c1=O` (stereo unspecified): 28.2 µM (active).
On to `CCCSc1nc(NCc2ccco2)c2c3c(sc2n1)COC(C)(CC)C3` (stereo unspecified), for which the Potency result is “inactive”.
For `CCOc1ccc(NC(=O)c2ncoc2-c2ccco2)cc1`, the Potency result is “inactive”.
The same measure for `COc1ccc(CCNC(=O)c2c(C)nn(-c3ccccc3)c2Cl)cc1`: “inactive”.
As to `O=C1NCC(c2ccccc2)(c2ccccc2)C(=O)N1`, the Potency entry is “inactive”.
On to `CCOC(=O)N1CCC(NC(=O)Cc2cn(C)c3ccccc23)CC1`, for which the Potency entry is “inactive”.
Take `COc1ccccc1NC(=O)CN1CCN(S(=O)(=O)c2ccc(Br)cc2)CC1`: the Potency result was “inactive”.
With `N#CCCN(C(=O)Nc1ccc(Cl)c(Cl)c1)C1CCCCC1`, the Potency result is “inactive”.
`O=S(=O)(c1ccc(Cl)cc1)c1nnn2c1nc(NC1CCCC1)c1sccc12`: the Potency was 25.1 µM (active).
As for `COc1ccccc1/C=C/C(=O)NC(=S)N1CCOCC1`, the entry is “inactive”; as for `C#Cc1cc(N2CCN(C(=O)c3ccoc3)CC2)n2nc(-c3cccc(Cl)c3)cc2n1`, “inactive”.
`COCCCNC(=S)N1CCN(c2nc(-c3cccc(OC)c3)cs2)CC1`: the Potency result was “inactive”.
As for `CC1(C(=O)NCc2ccc3c(c2)OCO3)CCN1C(=O)Cc1cccs1` (stereo unspecified), the Potency entry was “inactive”.
For `NS(=O)(=O)c1ccc(NC2=CC(c3ccc(F)cc3)N(c3ccc(S(N)(=O)=O)cc3)C2=O)cc1` (stereo unspecified), the Potency result is “inactive”.
Regarding `COc1ccc(C2OC(CCc3ccccc3)Cc3[nH]c(=S)[nH]c(=O)c32)cc1` (stereo unspecified), the Potency entry was “inactive”.
On to `Cc1ccc2[nH]c(=O)c(CN(CCCN(C)C)C(=O)Nc3cccc(Cl)c3)cc2c1`, for which the Potency entry is “inactive”.
For the compound `CCOc1ccccc1NC(=O)Cn1c(=O)n(Cc2ccco2)c(=O)c2sc3ccccc3c21`, the Potency entry is “inactive”.
As for `NS(=O)(=O)c1ccc(NC(=O)COC(=O)c2ccco2)cc1`, the Potency result was “inactive”.
As for `COc1cccc(CNc2nc(NCc3cccs3)nc3ccsc23)c1`, the entry is “inactive”; as for `Fc1cc(F)c2nc(Nc3nc4c(F)cccc4s3)sc2c1`, 3.55 µM (active).
Turning to `COC(=O)[C@@]12C[C@@H](CC(=O)NCCCCc3ccccc3)C(=O)N(CCc3ccc(OC)c(OC)c3)C1=CCC(C)(C)C2`, the Potency entry is “inactive”.
On to `CN(Cc1ccccc1)c1ccc(/C=C/c2ccnc3ccccc23)cc1`, for which the Potency result was “inactive”.
With `CCOC(=O)c1sc(C)c2c1NC(C)(c1cccc3ccccc13)NC2=O` (stereo unspecified), the Potency was 28.2 µM (active).
Regarding `C[C@@H]1Cn2cnc(C(=O)Nc3ccc(CNC(=O)OC(C)(C)C)cc3)c2C(=O)N1`, the Potency result is “inactive”.
On to `O=C(Nc1ccc(Cl)cc1)c1cnn2c1NC(=C1CC1)C=C2C(F)F`, for which the Potency result was “inactive”.
Regarding `CCOC(=O)c1cc(C#N)c(N2CCCCC2)nc1-c1ccccc1`, the Potency is 28.2 µM (active).
As for `O[C@@H]1C[C@H](c2ccccc2)N(Cc2cccs2)C[C@H]1n1cc(C2CC2)nn1`, the entry is “inactive”.
As for `Cc1ccc(NC(=O)CN(C)C(=O)COC(=O)c2nccnc2N)cc1`, the entry is “inactive”; as for `O=C(COC(=O)CNC(=O)c1ccco1)Nc1ccc(F)cc1`, 25.1 µM (active).
On to `CC1(C)Cc2ccccc2-c2c[nH]c(=O)n21`, for which the Potency entry was “inactive”.
Turning to `CC(=O)OC[C@@H]1CN(Cc2ccccc2)C[C@H](n2cnc3c(NCc4ccco4)ncnc32)O1`, the Potency result is “inactive”.
Consider `CC(=O)Nc1ccc(S(=O)(=O)N2CCN(c3ccccc3)CC2)cc1`, for which the Potency entry was “inactive”.
As for `Cc1ccc(C2=NN(C(=O)COc3ncnc4ccccc34)C(c3ccco3)C2)cc1` (stereo unspecified), the entry is “inactive”; as for `COCCNc1ncnc2c1c(-c1ccccc1)cn2-c1ccc(C)c(Cl)c1`, “inactive”.
As for `C[N+](C)(CCCCCC[N+](C)(C)CCCN1C(=O)c2cccc3cccc(c23)C1=O)CCCN1C(=O)c2cccc3cccc(c23)C1=O`, the entry is “inactive”.
On to `CC(C)(O)C1=C[N+](=O)CC=C1`, for which the Potency entry was “inactive”.
Consider `CCCCNC(=O)c1ccc(-n2c(=S)[nH]c3ccccc3c2=O)cc1`, for which the Potency result is “inactive”.
Turning to `CCN1C(=O)[C@H]2[C@@H](c3ccc(SC4CCCCC4)c(OC)c3)N[C@@](Cc3ccccc3)(C(=O)OC)[C@H]2C1=O`, the Potency is 35.5 µM (active).
For `COc1ccc(C(C#N)=C2C=CC(=NO)c3ccccc32)cc1`, the Potency result was “inactive”.
For `O=C1c2ccccc2C(=O)N1c1ccccc1S(=O)C(F)(F)F` (stereo unspecified), the Potency result was “inactive”.
As to `O=C1CC2(CCCCC2)Oc2ccc(OCC(=O)N3CCOCC3)cc21`, the Potency was 10 µM (active).
The same measure for `COc1cccc(NC(=O)CN2CCN(CC(=O)Nc3ccccc3Cl)CC2)c1`: “inactive”; for `CCN(CC)c1ccc(/C=C/c2c(C)cnc3ccc(C)cc23)cc1`: “inactive”.
As for `CC(C)(C)C(=O)c1c(N)[nH]c(C(=O)c2ccccc2)c1-c1ccc(F)cc1`, the entry is “inactive”.
As for `N#Cc1ccc[n+](CC(=O)c2ccc(O)c(O)c2)c1`, the Potency entry was “inactive”.
As for `COC(=O)Cn1c2ccc(C)cc2c2nc(C)sc21`, the entry is “inactive”.
Consider `CCC(C)(C)NC(=O)C(c1ccc(O)cc1)N(C(=O)Cn1nnc2ccccc21)c1ccc(NC(C)=O)cc1` (stereo unspecified), for which the Potency result was “inactive”.
The same measure for `COc1ccc(CCn2c3c(c(=O)[nH]c2=S)CN(C(C)C)CN3)cc1OC`: “inactive”; for `O=C(COc1ccccc1C(=O)Nc1ccccc1)Nc1cccc(F)c1`: “inactive”; for `O=C(CSc1nnc(-c2ccco2)o1)NCC(=O)c1ccccc1`: “inactive”.
Turning to `COc1ccc(CCNC(=O)Nc2ccc3c(c2)c(=O)n(C)n3C)cc1OC`, the Potency entry was “inactive”.
The same measure for `CCCNC(=O)C1(C)CCCN(Cc2cccc(C(F)(F)F)c2)C1` (stereo unspecified): “inactive”; for `COCCCn1cc(CN2CC(N(C)C)CS2(=O)=O)nn1` (stereo unspecified): “inactive”; for `CC1(C(=O)NCc2ccc3c(c2)OCO3)CCN1CCc1ccccc1` (stereo unspecified): “inactive”.
With `O=C(Nc1nnc([C@H]2C[C@H](O)[C@@H](CO)O2)s1)c1cccc(Cl)c1`, the Potency entry is “inactive”.
As for `CC(=O)Nc1ccc(NC(=O)CN2CCCC(C)C2)c(Cl)c1` (stereo unspecified), the Potency entry is “inactive”.
As for `COc1ccc(C(C(=O)Nc2c(C)cccc2C)N2CCN(c3ccc(C)cc3)CC2)cc1` (stereo unspecified), the Potency result is “inactive”.
As for `SCc1nc2ccc(Cl)cc2[nH]1`, the entry is “inactive”; as for `Fc1ccc(Nc2nc(SCc3ccccc3Cl)nc3ccccc23)cc1`, 31.6 µM (active).
As for `COc1c(C)cc(C(O)c2ncc(-c3cccc(C(F)(F)F)c3)[nH]2)cc1C` (stereo unspecified), the entry is “inactive”; as for `CCCCc1ccc(S(=O)(=O)NC(=O)C2(C)CCN2C(=O)c2ccccc2)cc1` (stereo unspecified), “inactive”.
